# Reference: PubChem BioAssay (EPA / NIEHS)
# Values joined by “and” are separate entries in the source; they are usually repeats but may differ in a detail not shown here. Equal entries are not always repeated. Active and inactive are the calls of the source. The calls were made as follows: active = hit-call score of the fitted dose curve at least 0.9, where 1 is the maximum; inactive = score below 0.9.
# Test: CCTE_Shafer_MEA_acute_firing_rate_mean: CCTE's Neural Acute Assay for Mean Firing Rate, Shafer Lab (AID 2284009);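 also: analyzed for loss of signal so actives lower firing rate relative to DMSO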
# Outline: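 Read-out: well-mean spike rate (spikes/recording length/electrodes), % change from 40 min pre-dose baseline to 40 min with compound. Rat cortical cultures, DIV 13 or 15, 37 C; 0.03-40 uM; DMSO as negative control.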
SMILES,outcome,AC50
O=c1c(-c2ccc(O)cc2)coc2cc(O)ccc12,inactive,–
O=C(O)c1ccccc1C(c1ccc(O)cc1)c1ccc(O)cc1,inactive,–
CCc1ccc(CCOc2ccc(CC3SC(=O)NC3=O)cc2)nc1 (centres undefined),inactive,–
OC1CCC(C2CCCCC2)CC1 (centres undefined),–,20 µM (active)
CC(C)CCCCCCOC(=O)CCCCC(=O)OCCCCCCC(C)C,inactive,–
CCC(=C(c1ccc(O)cc1)c1ccc(OCCN(C)C)cc1)c1ccccc1,inactive,–
Cc1cc(CCN2CCN(c3nsc4ccccc34)CC2)cc2c1NC(=O)CC2(C)C,–,8.94 µM (active)
CN(C)C=O,inactive,–
OCCC(F)(F)C(F)(F)C(F)(F)C(F)(F)C(F)(F)C(F)(F)C(F)(F)C(F)(F)F,inactive,–
CN1CCC[C@H]1c1cccnc1,inactive,–
CCCOc1sc(C(=O)N2CCC(c3cc(CN)ccc3F)CC2)c(C)c1Br,inactive,–
NC(=O)N(O)[C@@H]1C=C[C@H](Oc2cccc(Oc3ccc(F)cc3)c2)C1,inactive,–
CC(C)(C)c1cc(C(C)(C)C)c(O)c(C(C)(C)C)c1,inactive,–
CC#C[C@]1(O)CC[C@H]2[C@@H]3CCC4=CC(=O)CCC4=C3[C@@H](c3ccc(N(C)C)cc3)C[C@@]21C,–,1.74 µM (active) and 2.84 µM (active)
CC(=O)NC1(c2cccc(F)c2)CCN(CC[C@@]2(c3ccc(Cl)c(Cl)c3)CN(c3ccccc3)C(=O)CO2)CC1,–,1.47 µM (active)
Oc1cc2ccccc2c2ccccc12,inactive,–
CCCCCCCCCCCCN1CCCC1=O,inactive,–
CN1CCN(c2ccccc2/C=C2\SCCN(c3ccc(Cl)c(Cl)c3)C2=O)CC1,–,10.5 µM (active)
CC[C@H](c1ccc(O)cc1)[C@@H](CC)c1ccc(O)cc1,inactive,–
CCCCCCCCCCCCc1ccccc1S(=O)(=O)O,inactive,–
CCCCCCCCCCCCCCCS(=O)(=O)Oc1ccccc1,inactive,–

# Test: CCTE_Harrill_HTTr_Viability_MCF7: CCTE's 6-hour Cell Viability Assessment for the High-Throughput Transcriptomics (HTTr) Platform, in MCF-7 cells cultured in DMEM + 10% fetal bovine serum, Harrill Lab (AID 2284010)
# Outline: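 Membrane integrity was scored by high-content imaging of propidium iodide dye exclusion after a 6 h exposure across an eight-point dilution series. Data were fitted bidirectionally relative to DMSO as negative control and baseline.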
SMILES,outcome,AC50
O=c1c(-c2ccc(O)cc2)coc2cc(O)ccc12,inactive,–
O=C(O)c1ccccc1C(c1ccc(O)cc1)c1ccc(O)cc1,inactive,–
O=C1OC2(c3ccccc31)c1cc(Br)c(O)c(Br)c1Oc1c2cc(Br)c(O)c1Br,inactive,–
CCc1ccc(CCOc2ccc(CC3SC(=O)NC3=O)cc2)nc1 (centres undefined),inactive,–
N#C[C@@H]1CC(F)(F)CN1C(=O)CNC1CC2CCC(C1)N2c1ncccn1 (some centres undefined),inactive,–
OC1CCC(C2CCCCC2)CC1 (centres undefined),inactive,–
Cc1oc(-c2ccccc2)nc1CCOc1ccc(C[C@H](Nc2ccccc2C(=O)c2ccccc2)C(=O)O)cc1,inactive,–
CC(C)CCCCCCOC(=O)CCCCC(=O)OCCCCCCC(C)C,inactive,–
CCCCCCCCC(=O)O,inactive,–
CC(O)CO (centres undefined),inactive,–
CCC(=C(c1ccc(O)cc1)c1ccc(OCCN(C)C)cc1)c1ccccc1,inactive,–
Cc1cc(CCN2CCN(c3nsc4ccccc34)CC2)cc2c1NC(=O)CC2(C)C,–,77.3 µM (active)
COc1ccc([N+](=O)[O-])cc1N,inactive,–
OCCC(F)(F)C(F)(F)C(F)(F)C(F)(F)C(F)(F)C(F)(F)C(F)(F)C(F)(F)F,inactive,–
CCCCCCCC(=O)O,inactive,–
NC(=O)N(O)[C@@H]1C=C[C@H](Oc2cccc(Oc3ccc(F)cc3)c2)C1,inactive,–
CC#C[C@]1(O)CC[C@H]2[C@@H]3CCC4=CC(=O)CCC4=C3[C@@H](c3ccc(N(C)C)cc3)C[C@@]21C,inactive,–
Oc1cccc(O)c1,inactive,–
Nc1cccc2c(N)cccc12,inactive,–
OC1CCCCC1,inactive,–
CC(=O)NC1(c2cccc(F)c2)CCN(CC[C@@]2(c3ccc(Cl)c(Cl)c3)CN(c3ccccc3)C(=O)CO2)CC1,inactive,–
Oc1cc2ccccc2c2ccccc12,–,9.92 µM (active)
CCCCCCCCCCCCN1CCCC1=O,inactive,–
CC(O)C(=O)O (centres undefined),inactive,–
CN1CCN(c2ccccc2/C=C2\SCCN(c3ccc(Cl)c(Cl)c3)C2=O)CC1,–,73.7 µM (active)
CC(C)(C)CC(C)(C)c1ccc(O)c(-n2nc3ccccc3n2)c1,inactive,–
CC[C@H](c1ccc(O)cc1)[C@@H](CC)c1ccc(O)cc1,inactive,–
CCCCCCCCCCCCc1ccccc1S(=O)(=O)O,inactive,–
